CHX counter: counter-screen for Shiga toxin inhibitors: cycloheximide protein synthesis inhibition | cell reporter, cycloheximide protein synthesis inhibition counterscreen | max response, % | 300,000 compounds, 12% hits | AID 2314; in the data active = max response mostly above about 13%, no sharp cut-off; inactive = mostly below about 14%; note: read at 38.3 µM for the half of the compounds with a filed dose; 0% is about no effect
Shiga inhibitor: blocks Shiga toxin action in Vero cells | AID 2315 | inhibition, % at 38.7 µM | 290,000 compounds, 9.2% hits | Vero cells, Shiga toxin protein synthesis inhibition reporter; in the data active = inhibition mostly above about 28%, no sharp cut-off; inactive = mostly below about 43%; note: 0% is about no effect
Pf growth 48h: inhibits P. falciparum growth in the first generation, 48 h; P. falciparum luciferase growth in erythrocytes, 48 h; Potency, µM (titrated, usually from 28.7 µM), for inactives: at the top dose activity change, negative = inhibition, most hits filed as inhibitors; 310,000 compounds, 5.9% hits; AID 504832; note: potency is the fitted concentration of half-maximal effect; % is set by controls: 0 for no effect and ±100 for the full control effect
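Read-out is firefly luciferase luminescence from an integrated reporter in P. falciparum, so falling signal marks reduced parasite growth. Infected erythrocytes were at 2% hematocrit and 0.1% parasitemia (final) in Albumax-supplemented RPMI 1640.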
AMA1 RON2 block: AMA1-RON2 (P. falciparum) interaction inhibition. Potency, µM (doses to about 58.2 µM), for inactives: at the top dose activity change, negative = inhibition, usual class: inhibitors. AID 720542. 360,000 compounds, 0.2% hits. AlphaScreen AMA1-biotinylated RON2 peptide binding;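 note: potency is the fitted concentration of half-maximal effect; 0% = vehicle wells and -100% = peptide control; nearly all actives have a fitted effect of over 45% in size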
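AMA1 (3D7) with his tag at 25 nM final met compounds first, then biotinylated RON2 peptide at 25 nM; detection used donor plus acceptor beads, 10 µg/mL apiece, read by AlphaScreen after 30 min at room temperature.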
Pf growth 96h: P. falciparum growth inhibition at 96 hour, primary screen for plastid delayed-death inhibitors; P. falciparum luciferase reporter growth, 96 h; Potency, µM (doses to about 28.7 µM), inactives show at the top dose activity change, negative = inhibition, actives largely listed as inhibitors; 320,000 compounds, 6.9% hits; AID 504834; note: potency is the fitted concentration of half-maximal effect; % is set by controls: 0 for no effect and ±100 for the full control effect
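Cell-based qHTS: luciferase-tagged P. falciparum in erythrocytes (2% hematocrit, 0.05% parasitemia final) incubated with compounds for 96 hours, 37 C, 5% CO2; luciferase detection reagent then added and luminescence measured.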
HCV inh: blocks hepatitis C virus; AID 651820; 340,000 compounds, 3.4% hits; Potency, µM (doses to about 41.8 µM), inactives show top-dose activity change, negative = inhibition, actives largely listed as inhibitors; Huh7.5.1 HCVcc-Cre infection, luciferase reporter, 44 h; note: potency is the fitted concentration of half-maximal effect; % is set by controls: 0 for no effect and ±100 for the full control effect
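Luciferase read-out (15 sec integration) after a 15 min room-temperature substrate step quantifies HCVcc-Cre infection. Cells, 1,000 per well, had compound added 4 h post-plating, then virus at ~0.5 moi, and were cultured 44 h.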
* = called active by the depositor; ? = inconclusive; . = not tested or not shown; + = active, no number; ! = not active in a repeat; [ ] = dose if it differs, or a comment. An excerpt weighted towards active compounds, which were near 21% of everything screened. Unless noted, calls come from the whole dose curve; as a rule, active = well fitted curve in the direction sought with a large enough effect; inconclusive = small, poorly fitted or top-dose-only effect, or another doubt; inactive = no such curve, though single readings can be large; an effect the other way counts as inactive or inconclusive.

SMILES	CHX counter	Shiga inhibitor	Pf growth 48h	AMA1 RON2 block	Pf growth 96h	HCV inh
Cc1ccc(C(C)C)c(OCCn2ccnc2C)c1	-1	.	?	-26%	12µM*	-24%
CCOc1ccc(OCC)c(NC(=O)CN2CCN(c3ccc(C)cc3C)CC2)c1	-3	-6	8.3µM*	-6%	-8%	-1%
Cc1ccc(C2=N/C(=C/N3CCOCC3)C(=O)O2)cc1	50*	68*	94%	-4%	3%	-9%
CCOC(=O)N1CCN(S(=O)(=O)c2ccc(C(=O)Nc3sc4c(c3C(=O)OC)CCN(C)C4)cc2)CC1	-7	-23	-20%	-2%	?	?
CC1C/C(=N/Nc2ccc([N+](=O)[O-])cc2[N+](=O)[O-])CC(C)(C)C1 (stereo unspecified)	-2	-4	10µM*	?	?	-6%
CC(C)(C)NC(=O)CSc1ncccc1-c1nc2ccccc2[nH]1	26*	26*	-4%	6%	?	4%
S=c1[nH]c2ccccc2n1CCOc1ccccc1	21*	.	?	45%	?	-11%
CCOc1ccc(-c2noc(-c3cccnc3)n2)cc1OC	15*	27	141%	-4%	9.3µM*	-12%
Cc1ccc(C)c(N2CCN(C(=O)CN(C)S(=O)(=O)c3ccc4c(c3)CCC(=O)N4)CC2)c1	-1	-14	.	-4%	2.3µM*	-9%
Cc1cccc(NC(=O)CSc2nnc(-c3cc(C)[nH]n3)n2N)c1	3	14	-21%	-2%	?	5%
Cc1ccc(NC(=O)Nc2ccc(Cl)cn2)cc1	39*	44*	102%	15%	-18%	8%
Nn1c(SCC(=O)Nc2ccc(F)cc2F)nnc1-c1cccnc1	25*	42	49%	-2%	?	27%
O=C(C[n+]1cccc(C(=O)Nc2ccccc2)c1)c1ccc([N+](=O)[O-])cc1	7	-2	-77%	-7%	-2%	11µM*
Cc1ccc(NS(=O)(=O)c2ccc3c(c2)C(=O)c2ccccc2C3=O)c(C)c1	-1	1	-12%	-11%[11.6 µM]	?	?
Cc1ccc(S(=O)(=O)N(C)c2ccc(C(=O)NCc3cccnc3)cc2)cc1	1	-5	?	1%	?	2%
CC(Oc1ccccc1F)C(=O)NNC(=O)CCNC(=O)c1ccccc1Cl (stereo unspecified)	-1	-2	-21%	19%	5%	.
C[C@H](NC(=O)c1nc[nH]c1C(=O)N[C@@H](C)C(=O)OCc1ccccc1)C(=O)OCc1ccccc1	-2	21	31%	155%	7%	22%
COc1ccc(C(=O)CNc2ccccc2CO)cc1	42*	111*	58%	0%	0%	5%
Cc1cccn2cc(-c3ccc(S(=O)(=O)N4CCCCC4)cc3)nc12	-2	16	17%	-7%	10µM*	-29%
Cc1ccc(OCCn2c(=S)[nH]c3ccccc32)c(C(C)C)c1	0	-5	12µM*	51%	46%	?
CCc1cccc(CC)c1C(OC(C)=O)c1cccnc1 (stereo unspecified)	.	.	.	-8%	.	15%
CCN(CC)CCSc1nnc2c3ccccc3n(CCc3ccccc3)c2n1	-5	-5	?	-9%	?	10µM*
Cc1ccnc(NC(=O)c2ccccc2[N+](=O)[O-])c1	19*	19	46%	0%	42%	-15%
Cc1nc(C)c(-c2csc(Nc3ccc(N)cc3)n2)s1	35*	69*	19%	2%	34%	?
CCOc1ccc(-c2nc3ccc(-c4nc5ccc(N6CCN(C)CC6)cc5[nH]4)cc3[nH]2)cc1	7	54	.	.	.	.
SMILES	CHX counter	Shiga inhibitor	Pf growth 48h	AMA1 RON2 block	Pf growth 96h	HCV inh
Cc1cc2ccccn2c1C(=O)c1ccc([N+](=O)[O-])o1	34*	23	-28%	-20%	?	11µM*
CN(C)S(=O)(=O)c1cccc(NC(=O)c2sccc2-c2ccccc2)c1	5	-6	?	3%	?	-25%
COc1ccccc1-c1c(-c2ccc(OCC(=O)NN)cc2O)n[nH]c1C(F)(F)F	-3	4	8.3µM*	50%	7.4µM*	?
CCOC(=O)c1c(C)[nH]c(C(=O)C(C)Cl)c1C (stereo unspecified)	10	46	14%	-18%	2%	-18%
O=C(Nc1ccc2nsnc2c1)C1CC1	12	15	69%	42%	22%	-14%
COc1cc(C(=O)O[C@H]2C/C(C)=C/CC[C@@]3(C)O[C@@H]3[C@H](O)[C@@H]2C(C)C)cc(OC)c1OC	-3	2	?	-11%	?	?
Cc1ccc(Cl)cc1NC(=O)Nc1c(C)n(C)n(-c2ccccc2)c1=O	2	0	-15%	-5%	-15%	1%
O=C(O)C1CC=CCC1C(=O)Nc1ccc2c(c1)CCC2 (stereo unspecified)	-2	23	6%	5%	14%	16%
N#Cc1nc(-c2cccs2)oc1NCCN1CCOCC1	2	-10	1%	18%	.	7%
Nc1cc(=O)[nH]c(SCC(=O)N2CCCC2)n1	.	.	.	-1%	.	16%
CCN(CC)C(=O)c1ccc2nc([C@@H]3O[C@H](CO)[C@H](O)[C@H](O)[C@H]3O)[nH]c2c1	.	.	.	6%	.	.
Cc1ccc2nc(NC(=O)c3ccccn3)sc2c1	-7	-11	7%	76%	?	?
O=C(Nc1ccc(Cl)c(Cl)c1)Nc1ccc([N+](=O)[O-])cn1	10	10	9.3µM*	-4%	?	-3%
C=CCC(=O)N(CC)CC1CCCN(CCc2cccc(F)c2)C1 (stereo unspecified)	1	-10	-20%	0%	-23%	-2%
O=C(N/N=C1/CCCc2ccccc21)C(c1ccccc1)c1ccccc1	1	61*	?	12%	?	-11%
O=C(Nc1nccs1)c1ccc(-c2cccc([N+](=O)[O-])c2)o1	24*	28	?	87%	52%	-14%
C/C(CC(=O)Nc1ccc(Cl)cn1)=N\NC(=O)Cc1cccs1	13*	26	17%	53%	20%	-1%
CCOc1ccc(Cl)cc1/C=N/O	-6	-17	18%	2%	17%	?
COc1ccc(-c2cn3ccccc3n2)cc1OC	27*	78*	158%	0%	22%	2%
CN(Cc1ccccn1)C(=O)C1CCC(=O)N(CCc2ccc(Cl)cc2)C1 (stereo unspecified)	1	-4	0%	-3%	1%	11%
CCOC(=O)c1c(C)[nH]c(C)c1S(=O)(=O)N1CCOCC1	-2	-7	28%	0%	6.6µM*	3%
Nc1ccn(C2OC(CCl)C(O)C2O)c(=O)n1 (stereo unspecified)	.	.	.	11%	.	.
Cc1ccc(C2=NN(S(C)(=O)=O)C(c3cccs3)C2)cc1 (stereo unspecified)	35*	178*	294%	0%	211%	-9%
CC(C)CC(=O)N1CCN(C(=O)c2ccc(-c3ccccc3)cc2)CC1	-1	-3	-16%	-4%	59%	-16%
